Assay results as given in PubChem BioAssay.
The source made the active and inactive calls.

Columns and labels:
[1] = binders of probe aFSTL3 on microarray, primary screen, stem cell growth factor project, biochemical, small-molecule microarray, fluorescence 635/667 (AID 1064); conditions: higher = more signal;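 further: measures binding of the biotinylated anti-FSTL3 antibody to printed compounds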
[2] = binders from COS7 lysate, DM2A8 probe, primary screen, torsin A project, cell lysate, small-molecule microarray, fluorescence 635/667 (AID 1065); conditions: higher = more signal, COS7 lysate expressing mutant human TOR1A
[3] = binders of probe aFGF2 on microarray, primary screen, stem cell growth factor project, biochemical, small-molecule microarray, fluorescence 635/667 (AID 1067); conditions: higher = more signal;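 further: measures binding of biotinylated aFGF2 protein to printed compounds on slides; z-score merges feature fluorescence and signal-to-noise across triplicate slides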
[4] = binders of probe aFGF10 on microarray, primary screen, stem cell growth factor project, biochemical, small-molecule microarray, fluorescence 635/667 (AID 1071); conditions: higher = more signal;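 further: score merges 667 nm spot intensity and signal to noise from triplicate slides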
[5] = target: Neurogenic locus notch homolog protein 2 (Homo sapiens) (UniProt Q04721); test: Notch2 binders on small-molecule microarrays, primary screen, biochemical, small-molecule microarray, 635 nm fluorescence, stem cell growth factors (AID 1073); conditions: Notch2 binding, higher = more signal
Chain of Neurogenic locus notch homolog protein 2 (Homo sapiens) (Q04721 whole entry, looked up, canonical isoform): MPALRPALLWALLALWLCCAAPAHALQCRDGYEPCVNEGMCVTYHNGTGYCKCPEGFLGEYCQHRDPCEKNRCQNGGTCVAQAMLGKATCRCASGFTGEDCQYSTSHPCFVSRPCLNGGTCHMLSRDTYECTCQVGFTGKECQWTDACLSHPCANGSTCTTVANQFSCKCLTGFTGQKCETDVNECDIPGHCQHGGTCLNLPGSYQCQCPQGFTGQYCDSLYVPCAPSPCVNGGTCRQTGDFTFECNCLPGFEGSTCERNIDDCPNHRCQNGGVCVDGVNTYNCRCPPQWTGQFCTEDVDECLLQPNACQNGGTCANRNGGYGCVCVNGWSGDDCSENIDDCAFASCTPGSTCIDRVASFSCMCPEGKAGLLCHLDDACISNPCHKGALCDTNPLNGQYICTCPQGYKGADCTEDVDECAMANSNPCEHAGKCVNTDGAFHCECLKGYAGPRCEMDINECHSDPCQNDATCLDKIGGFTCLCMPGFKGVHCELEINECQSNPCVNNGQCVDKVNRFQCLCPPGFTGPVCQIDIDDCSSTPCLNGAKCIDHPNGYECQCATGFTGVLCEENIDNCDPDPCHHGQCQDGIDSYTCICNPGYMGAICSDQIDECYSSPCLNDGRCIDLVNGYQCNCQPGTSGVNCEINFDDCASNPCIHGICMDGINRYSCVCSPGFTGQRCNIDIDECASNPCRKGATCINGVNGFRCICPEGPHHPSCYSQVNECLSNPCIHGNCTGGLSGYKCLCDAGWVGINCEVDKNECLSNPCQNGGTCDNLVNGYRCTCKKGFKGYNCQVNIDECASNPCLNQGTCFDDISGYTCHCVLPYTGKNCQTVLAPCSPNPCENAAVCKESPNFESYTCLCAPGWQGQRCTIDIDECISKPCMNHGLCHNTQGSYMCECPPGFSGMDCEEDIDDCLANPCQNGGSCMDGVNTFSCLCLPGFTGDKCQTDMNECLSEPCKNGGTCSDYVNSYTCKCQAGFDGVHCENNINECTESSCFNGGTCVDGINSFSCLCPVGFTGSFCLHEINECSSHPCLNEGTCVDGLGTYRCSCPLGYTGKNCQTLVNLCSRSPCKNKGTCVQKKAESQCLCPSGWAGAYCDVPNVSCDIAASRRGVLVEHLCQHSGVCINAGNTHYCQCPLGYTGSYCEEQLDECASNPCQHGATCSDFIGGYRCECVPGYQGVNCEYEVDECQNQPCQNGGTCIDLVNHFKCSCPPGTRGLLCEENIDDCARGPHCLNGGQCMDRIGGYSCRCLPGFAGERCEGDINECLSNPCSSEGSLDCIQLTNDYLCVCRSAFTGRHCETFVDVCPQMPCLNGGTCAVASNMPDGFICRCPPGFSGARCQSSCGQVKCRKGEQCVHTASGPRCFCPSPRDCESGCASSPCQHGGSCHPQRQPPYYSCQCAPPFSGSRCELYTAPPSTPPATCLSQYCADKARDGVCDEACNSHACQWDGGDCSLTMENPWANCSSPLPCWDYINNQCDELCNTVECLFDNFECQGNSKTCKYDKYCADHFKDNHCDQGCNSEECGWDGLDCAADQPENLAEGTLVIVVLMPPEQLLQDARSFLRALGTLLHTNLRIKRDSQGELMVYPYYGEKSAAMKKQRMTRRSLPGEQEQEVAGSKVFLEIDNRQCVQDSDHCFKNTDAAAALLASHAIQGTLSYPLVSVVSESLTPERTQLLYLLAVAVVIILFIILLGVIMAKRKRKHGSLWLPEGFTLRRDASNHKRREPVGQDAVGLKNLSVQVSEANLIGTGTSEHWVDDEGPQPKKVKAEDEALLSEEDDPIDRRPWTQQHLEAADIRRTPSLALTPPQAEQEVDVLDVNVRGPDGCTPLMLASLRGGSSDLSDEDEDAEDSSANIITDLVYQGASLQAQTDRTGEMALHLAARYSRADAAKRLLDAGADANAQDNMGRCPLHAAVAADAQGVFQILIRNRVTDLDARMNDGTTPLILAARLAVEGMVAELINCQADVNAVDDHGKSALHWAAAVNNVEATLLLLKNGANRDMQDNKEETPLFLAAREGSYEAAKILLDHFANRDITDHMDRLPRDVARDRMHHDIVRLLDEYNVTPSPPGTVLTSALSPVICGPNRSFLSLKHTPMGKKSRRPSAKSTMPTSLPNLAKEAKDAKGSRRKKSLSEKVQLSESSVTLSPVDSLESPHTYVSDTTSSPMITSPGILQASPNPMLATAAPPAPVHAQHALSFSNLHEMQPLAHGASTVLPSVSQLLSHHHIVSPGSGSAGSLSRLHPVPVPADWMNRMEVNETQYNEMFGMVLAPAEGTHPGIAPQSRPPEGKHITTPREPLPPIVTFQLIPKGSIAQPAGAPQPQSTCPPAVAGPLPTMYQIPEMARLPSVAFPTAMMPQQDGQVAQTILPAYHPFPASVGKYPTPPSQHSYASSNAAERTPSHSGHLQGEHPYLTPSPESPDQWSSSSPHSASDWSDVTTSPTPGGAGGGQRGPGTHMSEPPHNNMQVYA

[6] = target: Pro-neuregulin-1, membrane-bound isoform (Homo sapiens) (UniProt Q02297); test: NRG1 binders on small-molecule microarrays, primary screen, psychiatric disease protein project, biochemical, small-molecule microarray, fluorescence 635/667 (AID 1075); conditions: NRG1 binding, 635 nm fluorescence, higher = more signal;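 further: score combines 667 nm spot fluorescence with signal to noise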
Chain of Pro-neuregulin-1, membrane-bound isoform (Homo sapiens) (Q02297 whole entry, looked up, the tested form may be a part, canonical isoform): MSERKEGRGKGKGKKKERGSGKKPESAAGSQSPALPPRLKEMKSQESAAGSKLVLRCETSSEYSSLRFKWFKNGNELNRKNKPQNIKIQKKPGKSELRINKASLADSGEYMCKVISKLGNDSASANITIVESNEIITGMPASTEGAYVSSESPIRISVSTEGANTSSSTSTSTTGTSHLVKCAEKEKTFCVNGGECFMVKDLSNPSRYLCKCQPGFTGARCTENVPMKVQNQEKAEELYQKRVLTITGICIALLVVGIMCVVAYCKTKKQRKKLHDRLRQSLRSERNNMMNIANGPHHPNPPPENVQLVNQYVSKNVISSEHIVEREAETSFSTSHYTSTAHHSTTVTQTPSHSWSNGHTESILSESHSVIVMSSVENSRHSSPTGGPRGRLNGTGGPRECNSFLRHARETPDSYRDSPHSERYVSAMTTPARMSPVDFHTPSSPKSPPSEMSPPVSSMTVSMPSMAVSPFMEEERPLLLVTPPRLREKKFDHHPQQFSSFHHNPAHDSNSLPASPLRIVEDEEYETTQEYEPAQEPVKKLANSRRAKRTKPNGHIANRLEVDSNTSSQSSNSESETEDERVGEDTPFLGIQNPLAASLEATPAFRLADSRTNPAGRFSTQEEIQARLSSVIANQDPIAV

[7] = system: Neuregulin-1 EGF-like domain; test: binders of neuregulin-1 EGF-like domain, primary screen, biochemical, small-molecule microarray, 635 nm fluorescence (AID 1081); conditions: small-molecule microarray binding, higher = more signal;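 further: binding of the protein to compounds printed on small-molecule microarray slides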
[8] = FRG1 promoter luciferase signal modulators, primary screen, FRG1 inhibition for FSHD, cell-based, C2C12 myotubes, firefly/Renilla luciferase, luminescence (AID 1084); conditions: higher = more signal, called active from +8 up or from −8 down
[9] = binders of probe aFST on microarray, primary screen, stem cell growth factor project, biochemical, small-molecule microarray, fluorescence 635/667 (AID 1086); conditions: higher = more signal;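 further: score merges 667 nm fluorescence with signal-to-noise of each printed compound spot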
[10] = binders of probe aHhip on microarray, primary screen, stem cell growth factor project, biochemical, small-molecule microarray, fluorescence 635/667 (AID 1087); conditions: higher = more signal;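 further: score merges spot fluorescence at 667nm with spot signal to noise ratio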

Structure (SMILES)	composite z-score [1]	composite z-score [2]	composite z-score [3]	composite z-score [4]	composite z-score [5]	composite z-score [6]	composite z-score [7]	z-score [8]	composite z-score [9]	composite z-score [10]
COCCOC(=O)N1C(=O)[C@@]2(c3ccccc31)[C@H](c1ccccc1OCCO)N1[C@H](c3ccccc3)[C@H](c3ccccc3)OC(=O)[C@H]1[C@@H]2C(=O)N1CCN(c2ncccn2)CC1	0.0686	1.07	-0.0629	0.0228	0.598	1.38	1.18	-2.05 (inactive)	0.152	-0.0672
COc1cccc(-c2cccc(=O)o2)c1	0.782	-0.387	0.338	0.143	0.0405	0.851	0.322	5.22 (inactive)	0.807	-0.236
O=C(NCCN1CCOCC1)C1N=C(c2ccc(OCCCO)cc2)N(c2ccccc2)O1 (stereo not given)	0.377	1.4	0.071	0.318	1.48	0.561	1.3	4.31 (inactive)	0.524	0.075
COC(=O)[C@@]1(Cc2ccc(OC)cc2)[C@H]2c3cc(C(=O)N(C)C)n(Cc4ccc(S(C)(=O)=O)cc4)c3C[C@H]2CN1C(=O)c1ccccc1	1.12	0.325	0.27	0.178	1.24	1.64	1.31	-1.49 (inactive)	1.46	0.296
COC(=O)[C@@]1(Cc2ccc(F)cc2)[C@H]2c3cc(C(=O)N4CCCC4)n(Cc4ccc(S(C)(=O)=O)cc4)c3C[C@H]2CN1C(=O)c1ccccc1	0.635	-0.266	0.29	0.983	1.55	1.88	0.859	-0.205 (inactive)	2.09	-0.0169
C#C[C@H](O[Si](C#Cc1ccc(Oc2ccccc2)cc1)(C(C)C)C(C)C)c1ccccc1	-0.247	1.27	-0.0613	0.853	1.25	0.206	0.801	0.297 (inactive)	0.315	-0.0994
C=CCOC(=O)[C@H]1[C@@H]2C(=O)O[C@@H](c3ccccc3)[C@@H](c3ccccc3)N2[C@@H](c2ccc(OCCOC(=O)[C@H]3C[C@H]4C(=O)N[C@@H](CCCCNC(C)=O)C(=O)N4[C@H]3c3ccc(O)cc3)cc2)[C@]12C(=O)Nc1ccc(I)cc12	-0.37	0.517	0.0126	0.169	0.791	0.349	1.14	0.136 (inactive)	1.3	0.312
COc1cc2c(cc1O)C(c1cccs1)N(C)CC2 (stereo not given)	-0.101	-0.493	-0.201	-0.143	-0.521	-0.714	-0.31	0.52 (inactive)	-0.166	-0.0994
COc1ccc(C#Cc2ccc3c(c2)[C@]2(C(=O)N3)[C@H](c3ccccc3OCCO)N3[C@H](c4ccccc4)[C@H](c4ccccc4)OC(=O)[C@H]3[C@@H]2C(=O)Nc2nc3ccccc3s2)cc1	-0.541	-0.0327	-0.0232	0.615	1.18	0.65	1.17	2.1 (inactive)	0.362	-0.0618
